# Values without a mark were called inactive. The source made the active and inactive calls. Cut-off read from the data, not from the text of the source, unless noted: active = inhibition above about 25%; inactive = the rest.
# How the values were obtained:
# [1] = molecular target: Nuclear receptor coactivator 1 (Homo sapiens) (UniProt Q15788); assay: SRC1 coactivator transcriptional activity inhibitors, confirmation, cell-based, luminescence, quadruplicate (AID 588820;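 active = mean inhibition above 46.68%, the untreated control wells mean plus 3 SD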;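 note: 0% = DMSO wells and 100% = gossypol 36 µM treated wells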); conditions: HEK293 GAL4-SRC1 luciferase reporter, at 3.6 µM, active compounds read high
# Sequence of Nuclear receptor coactivator 1 (Homo sapiens) (Q15788 whole entry, looked up, the tested form may be a part): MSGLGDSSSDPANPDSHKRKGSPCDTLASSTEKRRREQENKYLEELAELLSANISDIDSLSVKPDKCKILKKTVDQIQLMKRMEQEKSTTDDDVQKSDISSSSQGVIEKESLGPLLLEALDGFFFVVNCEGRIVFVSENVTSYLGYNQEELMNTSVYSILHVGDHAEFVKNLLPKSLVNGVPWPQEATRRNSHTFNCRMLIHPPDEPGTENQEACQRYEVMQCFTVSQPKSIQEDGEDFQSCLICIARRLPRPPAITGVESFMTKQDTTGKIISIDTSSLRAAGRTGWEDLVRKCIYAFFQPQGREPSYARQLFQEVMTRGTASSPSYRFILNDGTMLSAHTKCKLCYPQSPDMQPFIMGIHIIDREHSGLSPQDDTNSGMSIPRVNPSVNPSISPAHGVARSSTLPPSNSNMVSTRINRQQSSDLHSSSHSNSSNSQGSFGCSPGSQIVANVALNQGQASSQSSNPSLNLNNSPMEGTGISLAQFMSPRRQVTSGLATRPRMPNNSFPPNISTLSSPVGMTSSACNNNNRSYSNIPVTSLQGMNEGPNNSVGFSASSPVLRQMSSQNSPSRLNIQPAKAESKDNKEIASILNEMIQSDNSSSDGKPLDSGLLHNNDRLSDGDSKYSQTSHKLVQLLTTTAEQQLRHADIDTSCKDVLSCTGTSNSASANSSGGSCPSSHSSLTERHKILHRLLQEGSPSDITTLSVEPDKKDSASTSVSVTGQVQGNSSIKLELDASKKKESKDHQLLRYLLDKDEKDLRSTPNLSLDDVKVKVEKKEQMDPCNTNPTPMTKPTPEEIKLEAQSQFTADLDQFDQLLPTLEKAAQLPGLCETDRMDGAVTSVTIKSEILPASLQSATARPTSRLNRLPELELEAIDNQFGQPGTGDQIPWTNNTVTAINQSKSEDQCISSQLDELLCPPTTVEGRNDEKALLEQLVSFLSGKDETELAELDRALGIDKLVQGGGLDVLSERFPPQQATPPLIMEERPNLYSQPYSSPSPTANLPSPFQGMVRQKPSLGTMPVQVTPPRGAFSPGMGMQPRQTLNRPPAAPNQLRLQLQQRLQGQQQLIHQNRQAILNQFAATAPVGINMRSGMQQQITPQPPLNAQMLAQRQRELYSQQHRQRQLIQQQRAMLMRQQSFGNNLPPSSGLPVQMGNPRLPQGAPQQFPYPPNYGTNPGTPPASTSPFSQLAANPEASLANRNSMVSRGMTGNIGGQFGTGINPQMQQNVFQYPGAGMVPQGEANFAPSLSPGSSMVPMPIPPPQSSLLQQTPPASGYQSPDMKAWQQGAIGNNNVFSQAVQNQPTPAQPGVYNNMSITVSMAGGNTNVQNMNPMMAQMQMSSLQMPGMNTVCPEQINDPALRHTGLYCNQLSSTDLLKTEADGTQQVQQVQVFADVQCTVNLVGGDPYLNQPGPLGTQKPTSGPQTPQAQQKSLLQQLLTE
# [2] = VP16 transactivation inhibitors, counter-screen for SRC1 inhibitor project, cell-based, luminescence, high throughput (AID 588824); conditions: cell-based VP16 transactivation luciferase luminescence; at 3.6 µM; active compounds read high
Compound,inhibition [1] [%],inhibition [2]
O=C(CSc1n[nH]c(-c2cccnc2)n1)Nc1ccc([N+](=O)[O-])cc1,-26.9,-8.24%
COc1cccc(CNc2nc3cc(-c4ccsc4)sc3c(=O)n2C)c1OC,-0.05,25.6% (active)
O=S(=O)(NCc1ccncc1)c1ccc(Br)s1,-15.5,28.8% (active)
NC(=O)c1nsc(C(=O)N(c2ccccc2F)C(C(=O)NCc2ccc(F)cc2)c2ccc(O)cc2)c1N (centres undefined),-23.1,-2.03%
COCCn1cnc2c1c(=O)n(Cc1ccccc1C#N)c(=O)n2Cc1ccccc1,-22.2,1.6%
COc1cc(NC(=O)c2cc3cccc(OC)c3o2)cc(C(=O)Nc2cccc(C(F)(F)F)c2)c1,-23.9,18.4%
CCN(CC)c1ccc(C=Nc2cc(C)ccc2C)c(O)c1,3.4,-6.63%
CC(C)N(C)c1ncnc2c1ncn2[C@H]1CN(Cc2ccncc2)C[C@@H](CO)O1,-19.9,-7.41%
COc1cc(-c2cnc3c(NC(C)=O)cc(-c4ccc(N5CCN(C)CC5)cc4)cn23)cc(OC)c1OC,-17.8,-18.2%
O=c1c2ccccc2cnn1Cc1n[nH]c(=S)n1C1CC2CCC1C2 (centres undefined),8.04,-8.54%
O=C1CC(N2CCN(Cc3ccccc3)CC2)C(=O)N1 (centres undefined),-10.4,-10.1%
NS(=O)(=O)c1ccc(NC(=O)CCCCC(=O)Nc2ccc(S(N)(=O)=O)cc2)cc1,-1.93,-4.87%
C=CCc1ccccc1OCC(=O)N/N=C/c1ccc(OC(C)=O)cc1OC(C)=O,16.6,-4.05%
COc1ccc(CCN2C(=O)C3C4C=CC(C3C2=O)C2C(=O)N(CCc3ccc(OC)c(OC)c3)C(=O)C42)cc1OC (centres undefined),-5.96,11.5%
COc1cccc(C(c2c(NC(=O)c3ccco3)sc(C)c2C)N2CCOCC2)c1 (centres undefined),-6.24,-1.54%
c1ccc(CC2CCN(c3ncnc4sccc34)CC2)cc1,-13.8,29.4% (active)

Compound,inhibition [1] [%],inhibition [2]
Cc1ccc(NC(=O)CN(C(=O)N2CCN(C)CC2)S(=O)(=O)c2ccc(C)cc2)cc1,-4.36,-2.41%
C=C1C(=O)O[C@@H]2[C@H]1CC[C@H](C)[C@]1(O)CCC(=O)[C@@]21C,-18,11.1%
CN(CC(=O)NNC(=O)Cc1ccccc1F)S(=O)(=O)c1ccc(Cl)cc1,-12.3,4.4%
COc1cc(OC)cc(C(=O)NNC(=O)c2ccccn2)c1,10.7,2.65%
COCCN1C2=C(C(=O)CC(C)(C)C2)C(c2ccc(OC)c(OC)c2)C2=C1CC(C)(C)CC2=O,-10.8,12%
COc1ccc(-c2cn[nH]c2C)cc1,-12,5.39%
CCCNC(=O)C1(C)CCCN(Cc2cccc(C#N)c2)C1 (centres undefined),36.4,26% (active)
CC1Sc2n(c3ccccc3[n+]2C)N=C1c1ccccc1 (centres undefined),-6.75,11.7%
O=C(Nc1cccc(Br)c1)c1cc(S(=O)(=O)N2CCOCC2)cs1,-2.57,-2.73%
CN1CCN(c2nc(-c3cccs3)nc3ccccc23)CC1,14.3,10%
Cc1cc(C)c(CN2CCN(C(=O)Cn3cnc4c(OCc5ccccc5)ncnc43)CC2)c(C)c1,4.65,38.5% (active)
O=C1CSc2ccc(S(=O)(=O)NCc3ccccc3)cc2N1,-4.74,-9.61%
CCn1cc(C(=O)NCC(OC)OC)c(=O)c2cc(S(=O)(=O)N(C)C3CCCCC3)ccc21,11.4,19.8%
Cc1cccc(C)c1NC(=S)N(CCN(C)C)Cc1cccs1,-19.4,-2.41%
Cc1noc(C)c1COC(=O)CCN1c2ccccc2Sc2ccccc21,0.23,-13.4%
COc1ccc2c(c1)-c1c(ssc1=S)C(C)(C)N2C(=O)CSC1=NCCS1,24.9,12.4%
